Here are results for 13 molecules from PubChem BioAssay (EPA / NIEHS).

Experiment [1] concerns Sodium/Iodide Symporter (NIS), SLC5A5 (gene 6528). Briefly: CPHEA_Stoker_NIS_Inhibition_RAIU: CPHEA's Radioactive Iodide Uptake (RAIU) Assay for Sodium/Iodide Symporter (NIS) Inhibition, Stoker and Laws Labs (AID 2283841). An outline of the steps:
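Iodide uptake read as CPM of intracellular 125I (final 329 pM) after 2 h room-temperature exposure in HEPES-buffered HBSS, pH 7.4. Human NIS-expressing HEK293T cells; six concentrations 0.001–100 uM, 0.5% DMSO, normalised to DMSO wells.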

Experiment [2] in a line: CPHEA_Stoker_NIS_Cytotoxicity: Cytotoxicity Assessment for CPHEA's Radioactive Iodide Uptake (RAIU) Assay for Sodium/Iodide Symporter (NIS) Inhibition, Stoker and Laws Labs (AID 2283897). An outline of the steps: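 CellTiter-Glo ATP luminescence gauged viability in HEK293T cells expressing human NIS after 2 h chemical exposure. Concentrations ran 0.001–100 uM in 0.5% DMSO; DMSO served as baseline for the loss-of-signal fit.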

Experiment [3] is described as follows: TOX21_PR_BLA_Followup_Agonist_viability: Viability Assessment in the Tox21 HEK293 Progesterone Receptor (PR) Agonism Beta-lactamase Follow-Up Assay (AID 2283935).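 Further: signal loss means lower viability so actives are cytotoxic.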 The essentials: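 PR-UAS-bla HEK293T cells in 2% charcoal-stripped FBS medium, plated 6 hr before compound addition, exposed 16 hr at 37C. Viability read by CellTiter-Glo ATP luminescence after 30 min at room temperature, in the same wells as the beta-lactamase readout.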

Experiment [4] is described as follows: TOX21_PR_BLA_Followup_Antagonist_viability: Viability Assessment in the Tox21 HEK293 Progesterone Receptor (PR) Antagonism Beta-lactamase Follow-Up Assay (AID 2283936).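 Further: hits lower the luminescence signal meaning cytotoxicity.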 The essentials: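 PR-UAS-bla HEK293T cells (3,000/well, 2% charcoal-stripped FBS) given compound plus R5020 agonist, 16 h at 37C. CellTiter-Glo added after bla read, 30 min at room temperature; luminescence loss indicates cytotoxicity.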

In experiment [5] the target is frog Thyroid hormone Receptor alpha (TRa), thra-a (gene 397942) (UniProt P15204). Briefly: ATG_frTRa_XSP2: Attagene TRANS-FACTORIAL Multi-Species (XSP2) HepG2 Assay for frog Thyroid hormone Receptor alpha (TRa) (AID 2283839). An outline of the steps: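 Frog thyroid receptor alpha was tested as an exogenous NR-Gal4 fusion in transiently transfected HepG2 cells. After 24 h chemical treatment, reporter mRNA induction was quantified by RT-PCR and capillary electrophoresis, with gain-of-signal analysed relative to DMSO.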

Experiment [6] has as its target human Thyroid hormone Receptor beta (TRb), THRB (gene 7068) (UniProt P10828). Briefly: ATG_hTRb_XSP2: Attagene TRANS-FACTORIAL Multi-Species (XSP2) HepG2 Assay for human Thyroid hormone Receptor beta (TRb) (AID 2283840).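 Further: actives raise reporter mRNA so potency reflects agonist-like gain of signal.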 An outline of the steps:
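In this cell-based multiplex, HepG2 liver cells carrying transfected GAL4-UAS reporter constructs are exposed to chemical for 24 hours, then reporter transcripts are measured by RT-PCR with capillary electrophoresis, scored as gain of signal against DMSO.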

In experiment [7] the target is PGR (gene 5241) (UniProt P06401). Put plainly: TOX21_PR_BLA_Followup_Agonist_ratio: Tox21 HEK293 Progesterone Receptor (PR) Agonism Beta-lactamase Follow-Up Assay, Ratio (AID 2283933). The essentials:
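PR-UAS-bla HEK293T cells in medium with 2% charcoal-stripped FBS were dosed after 6 h plating and incubated 16 h at 37C. LiveBLAzer FRET substrate was added for 2 h at room temperature. Cleaved/uncleaved substrate ratio fitted against DMSO; CellTiter-Glo viability run in the same wells.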

For experiment [8] the target is unchanged. Put plainly: TOX21_PR_BLA_Followup_Antagonist_ratio: Tox21 HEK293 Progesterone Receptor (PR) Antagonism Beta-lactamase Follow-Up Assay, Ratio (AID 2283934). An outline of the steps: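 PR-UAS-bla HEK293T cells, 3,000/well in 2% charcoal-stripped FBS, given compound plus 1nM R5020 agonist for 16 hr at 37C. Beta-lactamase FRET substrate 2 hours, ratio cleaved/uncleaved fluorescence; viability by CellTiter-Glo in same wells.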

Experiment [9] has the same target. Briefly: TOX21_PR_LUC_Followup_Agonist: Tox21 HEK293 Progesterone Receptor (PR) Agonism Luciferase Follow-Up Assay (AID 2283937; active means hit-call score of the fitted dose curve at least 0.9, where 1 is the maximum; inactive means score below 0.9). An outline of the steps: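 HEK293-PR-A-luc cells, conditioned 5 days in 10% charcoal-stripped FBS medium, seeded 3,000/well for 5 h, then compound-treated 16 h at 37C. ONE-Glo luminescence read after 30 min at room temperature; gain of signal versus DMSO.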

For experiment [10], the target named is human Thyroid hormone Receptor alpha (TRa), THRA (gene 7067) (UniProt P10827). Briefly: ATG_hTRa_XSP2: Attagene TRANS-FACTORIAL Multi-Species (XSP2) HepG2 Assay for human Thyroid hormone Receptor alpha (TRa) (AID 2283838). The essentials:
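HepG2 cells were transiently transfected with GAL4-UAS reporter units for chimeric human TRa-Gal4 and dosed for 24 hours, with 3 nM 6-alpha-fluorotestosterone and 1.5 nM norgestrel present. Reporter mRNA was quantified by RT-PCR, FAM labelling and capillary electrophoresis, with gain of signal fitted versus DMSO.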

SMILES strings stand for the structures. Results filed as inconclusive are left out. Calls of active or inactive are those of the source. How the source made its calls, unless noted: active means hit-call score of the fitted dose curve at least 0.9, where 1 is the maximum; inconclusive means response in the unintended direction; inactive means score below 0.9.

human Thyroid hormone Receptor beta (TRb), THRB (gene 7068), sequence (P10828 whole entry, looked up, the tested form may be a part): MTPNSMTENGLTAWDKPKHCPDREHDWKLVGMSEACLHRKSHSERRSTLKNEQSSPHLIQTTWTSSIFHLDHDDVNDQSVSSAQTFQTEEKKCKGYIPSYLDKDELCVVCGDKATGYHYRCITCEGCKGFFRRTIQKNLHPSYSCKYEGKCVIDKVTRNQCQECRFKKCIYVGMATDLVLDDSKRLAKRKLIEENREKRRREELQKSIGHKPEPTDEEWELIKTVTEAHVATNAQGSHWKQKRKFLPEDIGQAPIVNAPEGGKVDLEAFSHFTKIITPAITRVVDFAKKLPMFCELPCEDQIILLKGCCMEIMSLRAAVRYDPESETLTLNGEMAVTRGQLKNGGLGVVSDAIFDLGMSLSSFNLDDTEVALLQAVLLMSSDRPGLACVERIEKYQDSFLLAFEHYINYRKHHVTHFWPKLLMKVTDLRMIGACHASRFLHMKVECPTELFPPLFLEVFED
frog Thyroid hormone Receptor alpha (TRa), thra-a (gene 397942), sequence (P15204 whole entry, looked up, the tested form may be a part): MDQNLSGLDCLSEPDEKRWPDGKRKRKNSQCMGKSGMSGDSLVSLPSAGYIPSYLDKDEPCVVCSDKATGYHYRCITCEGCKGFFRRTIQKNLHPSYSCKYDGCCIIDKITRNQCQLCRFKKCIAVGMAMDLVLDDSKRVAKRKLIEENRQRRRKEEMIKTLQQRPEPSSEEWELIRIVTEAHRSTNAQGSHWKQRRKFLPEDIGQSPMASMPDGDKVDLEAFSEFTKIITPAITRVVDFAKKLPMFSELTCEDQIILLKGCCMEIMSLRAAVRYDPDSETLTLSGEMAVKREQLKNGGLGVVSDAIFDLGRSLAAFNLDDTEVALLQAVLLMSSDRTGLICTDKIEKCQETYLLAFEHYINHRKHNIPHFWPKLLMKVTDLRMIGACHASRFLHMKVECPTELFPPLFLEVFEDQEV
PGR (gene 5241), sequence (P06401 whole entry, looked up): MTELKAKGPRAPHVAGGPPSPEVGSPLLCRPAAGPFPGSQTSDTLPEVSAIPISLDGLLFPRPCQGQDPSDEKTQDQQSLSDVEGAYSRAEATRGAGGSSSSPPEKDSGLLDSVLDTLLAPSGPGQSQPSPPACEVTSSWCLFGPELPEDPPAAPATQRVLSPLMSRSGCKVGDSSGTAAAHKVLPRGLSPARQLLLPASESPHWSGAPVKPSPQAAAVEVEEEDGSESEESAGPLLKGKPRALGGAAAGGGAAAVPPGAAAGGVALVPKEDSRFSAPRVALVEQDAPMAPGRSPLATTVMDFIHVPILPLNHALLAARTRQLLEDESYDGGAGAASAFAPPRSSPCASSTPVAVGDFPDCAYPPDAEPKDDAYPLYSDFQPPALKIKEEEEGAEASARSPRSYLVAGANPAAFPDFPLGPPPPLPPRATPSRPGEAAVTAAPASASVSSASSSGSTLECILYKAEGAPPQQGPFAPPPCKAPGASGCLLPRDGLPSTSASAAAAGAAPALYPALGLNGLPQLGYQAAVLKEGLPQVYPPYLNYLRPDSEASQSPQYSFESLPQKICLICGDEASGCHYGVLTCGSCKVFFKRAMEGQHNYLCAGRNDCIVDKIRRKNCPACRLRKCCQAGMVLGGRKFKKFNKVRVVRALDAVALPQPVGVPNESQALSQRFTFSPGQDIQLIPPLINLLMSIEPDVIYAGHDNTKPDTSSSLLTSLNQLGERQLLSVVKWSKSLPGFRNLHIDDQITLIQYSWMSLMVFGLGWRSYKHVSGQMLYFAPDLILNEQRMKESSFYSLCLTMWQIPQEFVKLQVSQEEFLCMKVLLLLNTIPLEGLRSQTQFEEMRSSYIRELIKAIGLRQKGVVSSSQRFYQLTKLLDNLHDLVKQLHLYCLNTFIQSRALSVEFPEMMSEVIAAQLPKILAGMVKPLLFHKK
human Thyroid hormone Receptor alpha (TRa), THRA (gene 7067), sequence (P10827 whole entry, looked up, the tested form may be a part): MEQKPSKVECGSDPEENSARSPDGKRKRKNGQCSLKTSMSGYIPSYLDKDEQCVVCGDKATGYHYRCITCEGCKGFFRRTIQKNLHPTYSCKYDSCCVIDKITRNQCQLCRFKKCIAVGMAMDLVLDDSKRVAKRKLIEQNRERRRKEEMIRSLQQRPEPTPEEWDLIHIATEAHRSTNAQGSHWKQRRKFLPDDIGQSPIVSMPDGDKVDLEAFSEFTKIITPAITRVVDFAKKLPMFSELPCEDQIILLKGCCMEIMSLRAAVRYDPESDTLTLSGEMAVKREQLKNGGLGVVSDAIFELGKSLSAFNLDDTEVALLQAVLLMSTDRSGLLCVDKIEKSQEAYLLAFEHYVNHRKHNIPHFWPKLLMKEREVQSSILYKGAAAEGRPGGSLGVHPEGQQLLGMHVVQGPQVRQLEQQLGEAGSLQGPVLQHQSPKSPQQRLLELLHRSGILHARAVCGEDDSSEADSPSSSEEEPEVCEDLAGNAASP

Regarding `CCCCOC(=O)[C@@H](C)Oc1ccc(Oc2ccc(C(F)(F)F)cn2)cc1`, the outcome in experiment [1] and in experiment [2] was inactive.
Consider `C[C@]12C[C@H](O)[C@H]3[C@@H](CCC4=CC(=O)CC[C@@]43C)[C@@H]1CC[C@@H]2C(=O)CO`, for which the result in experiment [3] and in [4] was inactive.
Take `S=C([S-])NCCNC(=S)[S-].[Mn+2]`: the result in experiment [1] and in experiment [2] was inactive.
With `O=C(c1ccc(O)cc1O)c1ccc(O)cc1O`, the molecule was classed as inactive (in experiment [5]; in experiment [6]; with PGR (gene 5241) [7]; in experiment [4]; with PGR (gene 5241) [9]). Besides, the AC50 with PGR (gene 5241) [8] is 58.1 µM (active).
In the case of `CC(C)CCCCCCc1ccc(O)cc1`, the outcome (in [5]; in experiment [6]; in experiment [1]; in experiment [2]; with PGR (gene 5241) [8]; in experiment [3]) was inactive. Moreover, in experiment [4], the outcome was inactive.
In the case of `N#CSCSc1nc2ccccc2s1`, in [1], the AC50 is 50 µM (active). Moreover, in experiment [2], the result was inactive.
For `CCOC(=O)COc1cc(-n2ncc(C(F)(F)F)c(C)c2=O)c(F)cc1Cl`, the outcome in [1] and in experiment [2] was inactive.
As for `O=C(Nc1ccc([N+](=O)[O-])cc1Cl)c1cc(Cl)ccc1O`, the AC50 in experiment [1] is 0.111 µM (active). In addition, the result in experiment [2] was inactive.
`C#C[C@]1(O)CC[C@H]2[C@@H]3CCC4=CC(=O)CC[C@@H]4[C@H]3CC[C@@]21CC`: the call in experiment [10] and in experiment [5] was inactive. Moreover, the AC50 in [6] is 1.44 µM (active).
On to `C[C@]12CC[C@@H]3c4ccc(O)cc4C[C@@H](CCCCCCCCCS(=O)CCCC(F)(F)C(F)(F)F)[C@H]3[C@@H]1CC[C@@H]2O` (some centres undefined), for which the outcome in the experiment with PGR (gene 5241) [7] and with PGR (gene 5241) [9] was inactive. Besides, the AC50 in the experiment with PGR (gene 5241) [8] was 4.06 µM (active).
For the molecule `CSC(=O)c1cccc2nnsc12`, the call in experiment [6], in experiment [1] and in [2] was inactive.
Turning to `CC1(C)C(C=C(Cl)Cl)C1C(=O)OCc1cccc(Oc2ccccc2)c1` (centres undefined), the result in experiment [10] and in experiment [5] was inactive. Also, in experiment [6], the AC50 was 100 µM (active).
For the molecule `S=C(S)NCCNC(=S)S.[Mn+2].[S-]C([S-])=NCCN=C([S-])[S-].[Zn+2]`, the result in [1] and in experiment [2] was inactive.
